According to PubChem BioAssay (NCATS):
Inconclusive results are not listed. A number with no mark means an inactive call. Active and inactive are the calls of the source. The call rests on the fitted dose curve; in most records, active means well fitted inhibition curve with a large enough effect; inconclusive means small, poorly fitted or top-dose-only effect; inactive means flat fitted curve, though single readings scatter.
On the % scale 0 is the no-effect control and ±100 the full control effect; potency means the concentration at half of the fitted maximal effect.

Each compound was assayed on MKL-1 (assay: qHTS assay to identify novel small-molecules to repurpose for Merkel cell carcinoma treatment (AID 1296009; further: nearly all actives have a fitted effect of over 60% in size)). Conditions: MCC and control cell lines, CellTiter-Glo viability, 72 h; series mostly up to 46 µM; activity change, negative = cytotoxicity: at the top concentration.
In short: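 Viability readout: ATP luminescence (CellTiter-Glo) after 72 hr drug exposure at 37 degree celsius. Dose-response format was 8 points for NPC and 11 points for MIPE; data normalized to in-plate controls.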
`Nc1cccc(-c2cc3c(Oc4cccc(O)c4)ncnc3[nH]2)c1` was tested, and the “activity change, negative = cytotoxicity” value was 2.83%.
In the case of `COC(=O)C[C@](O)(CCCC(C)(C)O)C(=O)O[C@@H]1C(OC)=C[C@]23CCCN2CCc2cc4c(cc2[C@H]13)OCO4`, the “activity change, negative = cytotoxicity” value is reported as -6.74%.
For `CC(C)C[C@H](NC(=O)CNC(=O)c1cc(Cl)ccc1Cl)B(O)O`, the Potency was 0.743 µM (active).
`NC(=O)c1cccc2cn(-c3ccc([C@@H]4CCCNC4)cc3)nc12` was tested, and the Potency was 18.7 µM (active).
With `C[C@@]12O[C@@H](C[C@]1(O)CO)n1c3ccccc3c3c4c(c5c6ccccc6n2c5c31)CNC4=O` the Potency was 1.48 µM (active).
With `CN1CCN(c2cc(C(=O)Nc3ccc4c(c3)-c3c(c(C(N)=O)nn3-c3ccc(F)cc3)CC4)c(Cl)cn2)CC1` the Potency was 26.4 µM (active).
In the case of `Cc1ccc(S(=O)(=O)Nc2cc(Cl)ccc2C(=O)Nc2nc(-c3ccccc3)cs2)cc1`, the “activity change, negative = cytotoxicity” value is reported as -6.96%.
`C[C@@H]1CN(CC(=O)Nc2ccc3c(c2)Cc2cccc(-c4cc(=O)cc(N5CCOCC5)o4)c2S3)C[C@H](C)O1` was tested, and the “activity change, negative = cytotoxicity” value was -8.73%.
`c1cc(-c2cnn3cc(-c4ccc(OCCN5CCCCC5)cc4)cnc23)ccn1` was tested, and the Potency was 11.8 µM (active).
In the case of `COc1c(OCCCN2CCOCC2)ccc2c3n(c(=NC(=O)c4cnc(N)nc4)nc12)CCN3`, the “activity change, negative = cytotoxicity” value is reported as -25.3% [at 16.1 µM].
`O=c1[nH]c(=O)n(C2CCCO2)cc1F` (configuration not stated) was tested, and the “activity change, negative = cytotoxicity” value was -1.33% [at 92.7 µM].
In the case of `CCC1=C[C@@H]2CN(C1)Cc1c([nH]c3ccccc13)[C@@](C(=O)OC)(c1cc3c(cc1OC)N(C)[C@@H]1[C@@](O)(C(=O)OC)[C@H](OC(C)=O)[C@]4(CC)C=CCN5CC[C@]31[C@@H]54)C2`, the Potency is reported as 0.0118 µM (active).
For `CCN(CC)CCNC(=O)c1ccc2nc(-c3ccccc3)c(-c3ccc(CN4CCC(n5c(=O)[nH]c6ccccc65)CC4)cc3)nc2c1`, the Potency was 1.32 µM (active).
For `CCN(CC)CCCCNc1ncc2cc(-c3cc(OC)cc(OC)c3)c(NC(=O)NC(C)(C)C)nc2n1`, the “activity change, negative = cytotoxicity” value was -9.1%.
In the case of `COC(=O)[C@]12CCC(C)(C)C[C@@H]1[C@@H]1C(=O)C=C3[C@@]4(C)C=C(C#N)C(=O)C(C)(C)[C@@H]4CC[C@@]3(C)[C@]1(C)CC2`, the “activity change, negative = cytotoxicity” value is reported as 7.95%.
For `Cc1ccc(-c2ncn(-c3ccc(Nc4nccc(-c5cccc(N6CCOCC6)c5)n4)cc3)n2)cn1`, the Potency was 0.235 µM (active).
For `O=C(O)c1ccc2c(c1)nc(Nc1cccc(Cl)c1)c1ccncc12`, the “activity change, negative = cytotoxicity” value was -27.5%.
`Cc1cn2c(-c3cn[nH]c3)cnc2c(Nc2ccc(C(=O)N3CCNCC3)cc2F)n1` was tested, and the “activity change, negative = cytotoxicity” value was -10.9%.
In the case of `O=C(NC1CCNCC1)c1[nH]ncc1NC(=O)c1c(Cl)cccc1Cl`, the Potency is reported as 0.372 µM (active).
For `Cc1cccc(C=NNc2cc(N3CCOCC3)nc(OCCc3ccccn3)n2)c1`, the Potency was 20.9 µM (active).
`COc1cccc2c(NCc3ccccc3)nc(-n3c(N)nc4ccccc43)nc12` was tested, and the Potency was 9.35 µM (active).
In the case of `CN(C)CCCN=c1c2ccccc2n(C)c2[nH]c(=O)n(C)c(=O)c12`, the Potency is reported as 10.5 µM (active).
